This assay relates to PPARg DBDmut IVT, anti-PPARg (DBD mutation: PPARg1 K132A/R137A, NR concentration 270 nM). Briefly: PBM binding z-score (relative to random genomic background probes); higher = stronger binding; sequences stand for … in GC…GCGATTGACAGCGTAGAATGAAGG
An outline of the steps:
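Antibodies against each partner of ligand-free nuclear receptor dimers (one per run) detected binding on custom Agilent 4×180K protein-binding microarrays after 1 h incubation. The double-stranded probes had 34-nt variable regions carrying direct-repeat seeds, single-nucleotide variants, half-site ablations and random human genomic background sequences. Binding z-scores, from regression-normalized fluorescence, use the random background probes as reference.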
Regarding AGTCAAAGTTCATCCAGGTAACGTAAGATATGCT, the PBM binding z-score came to 1.23. The sequence CTCGAAAGGTCGGTTGAGGTGAGTAGACGGATAA returned a PBM binding z-score of -0.747. The sequence CCTTACGGGTCACGAGGTTATAGGACGACGAGCG displayed a PBM binding z-score of 0.939. As for ATCGAAAGGTCGACGAGGTGACTATACACCGTTT, the PBM binding z-score is 0.608. AGAATGAGGTTACGAAAGATCAGGGAAACGCTTG: the PBM binding z-score was 0.386. In the case of TCTGCTAGGTTAACGATGGTCAGCTAATCTGCTA it was -0.772. The same measure for ATCGAAAGGTCGACGAGGTGAGTATTCACCGTTT: 0.398; for ATATGTAGGTAAGCTGGGGTCATTCAGACTAGGC: 1.13. In the case of CATACAGGGTCAGCTAGCCCAGAGTAGGGACGGC it was -0.0933; in that of ATCGAAAGATCGAGGTGAGTATAGAGAAAGGGAA, 0.643; in that of TCTATTAGTTAAAGGGCAACCGACGAGTCCGTTT, 1.04. On to CCTATTATTTGACCATAAGGGCAACCGAAGCTCG, for which the PBM binding z-score came out at 1.57.

As for AATACACGGTCATCGTAGGCCAGAGTACGCACAG, the PBM binding z-score was 0.51.

With CGTCCAAGGGCAAAGGTCAGTGAAGAGATGACGG, the PBM binding z-score was -0.877. The sequence CCTTACGGGTCACAAGGTTATAGCACGACGAGCG showed a PBM binding z-score of 0.244. In turn, GCGACTGGGGCATCAGCAGGTTCCCATAACTTAA showed a PBM binding z-score of -0.982.

Sequence AGAACGAGGGCACGCTGAGTTTATAGCAGAGTAG yielded a PBM binding z-score of 0.317. In the case of GATACAGGGTCAAGGCCAGATTACGCGTATTGAT it was 1.3. In turn, ATACCAAGGTGAACGTGAGGTCGTTGATACTAAC came in with a PBM binding z-score of 0.95.

In the case of CCTGCTAGGTCTTGGTCAGCTAATCTACAGTATG, the PBM binding z-score was -1.03. Take GCTTGTAGATCAAGGTTACGAAAGACTAAGCTAA: the PBM binding z-score is -0.483. Consider CCTGCTAGGTCATGGTCAGCTACTCTACAGTATG, for which the PBM binding z-score was determined as 0.349.

(Values after the supplement of paper PMC6555819.)
